# Experimental data published in PubChem BioAssay (EPA / NIEHS).
# “And” between values parts separate entries of the source, which are not always exact repeats. Equal values may be shown once. Some compounds were tested as several samples or in several runs, with calls that do not always agree. The source made the active and inactive calls. The calls were made as follows: active = hit-call score of the fitted dose curve at least 0.9, where 1 is the maximum; inactive = score below 0.9.
# Tests used:
# Settings in all cases: primary human HUVEC with PBMC; actives raise or lower the signal
# [1] = read-out: Macrophage colony-stimulating factor (MCSF), CSF1 (gene 1435); experiment: BSK_LPS_MCSF: BioMAP Diversity Plus: LPS Assay for Macrophage colony-stimulating factor (MCSF) Biomarker Activity (AID 2283083)
# Procedure, shortened: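 HUVEC–PBMC co-culture, M-CSF measured by ELISA 24 h after chemical dosing. Fitted in both directions relative to DMSO as negative control; overt cytotoxicity assessed by SRB total-protein staining in parallel cultures.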
# [2] = read-out: Tissue Factor, F3 (gene 2152); experiment: BSK_LPS_TissueFactor: BioMAP Diversity Plus: LPS Assay for Tissue Factor Biomarker Activity (AID 2283084)
# Procedure, shortened: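 Human umbilical vein endothelial cells co-cultured with PBMC were dosed with compound. Cell-surface CD142 was measured by ELISA 24 h later. Activity was fitted bidirectionally against DMSO, with SRB total-protein staining in parallel cultures for cytotoxicity.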
# [3] = read-out: Tumor necrosis factor (Homo sapiens) (UniProt P01375); experiment: BSK_LPS_TNFa: BioMAP Diversity Plus: LPS Assay for Tumour Necrosis Factor alpha (TNFa) Biomarker Activity (AID 2283085)
# Procedure, shortened: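 Human umbilical vein endothelial cells co-cultured with PBMC and stimulated with LPS. TNFa was measured by ELISA 24 h after chemical dosing, fitted bidirectionally relative to DMSO.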
# [4] = read-out: Vascular cell adhesion molecule 1 (VCAM1), VCAM1 (gene 7412); experiment: BSK_LPS_VCAM1: BioMAP Diversity Plus: LPS Assay for Vascular cell adhesion molecule 1 (VCAM1) Biomarker Activity (AID 2283086)
# Procedure, shortened: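 Human umbilical vein endothelial cells co-cultured with PBMC and stimulated with LPS; VCAM-1 measured by ELISA 24 h after dosing. Bidirectional curve fitting against DMSO baseline; cytotoxicity tracked in parallel by SRB total-protein staining.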
# CD38, CD38 (gene 952) = experiment: BSK_SAg_CD38: BioMAP Diversity Plus: SAg Assay for CD38 Biomarker Activity (AID 2283087)
# Procedure, shortened: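 Human HUVEC plus PBMC co-culture stimulated with superantigen; CD38 measured by ELISA 24 h after chemical dosing. Fluorescence read-out, bidirectional fit against DMSO; cytotoxicity tracked in parallel by SRB and Alamar Blue.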
# CD40, CD40 (gene 958) = experiment: BSK_SAg_CD40: BioMAP Diversity Plus: SAg Assay for CD40 Biomarker Activity (AID 2283088)
# Procedure, shortened: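 HUVEC plus PBMC co-culture, superantigen-activated, with CD40 read by ELISA 24 h after dosing. Curves fitted in both directions against DMSO. Overt cytotoxicity checked by parallel SRB total-protein staining.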
# CD69, CD69 (gene 969) = experiment: BSK_SAg_CD69: BioMAP Diversity Plus: SAg Assay for CD69 Biomarker Activity (AID 2283089);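 as to AC50: cell surface CD69 protein quantified by ELISA with fluorescence detection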
# Procedure, shortened: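 Endothelial/PBMC co-culture; chemical added; 24 h incubation; CD69 ELISA with fluorescence detection; bidirectional fit vs DMSO.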
# [5] = read-out: Monocyte Chemoattractant Protein-1 (MCP1), CCL2 (gene 6347); experiment: BSK_SAg_MCP1: BioMAP Diversity Plus: SAg Assay for Monocyte Chemoattractant Protein-1 (MCP1) Biomarker Activity (AID 2283090)
# Procedure, shortened: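 MCP-1 levels in the endothelial–PBMC SAg co-culture were quantified by ELISA at 24 h post-dosing; both increases and decreases versus DMSO scored. Cytotoxicity monitored by SRB total protein in parallel cultures.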
# [6] = read-out: E-selectin (Homo sapiens) (UniProt P16581); experiment: BSK_SAg_Eselectin: BioMAP Diversity Plus: SAg Assay for Eselectin Biomarker Activity (AID 2283091)
# Procedure, shortened: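 Human umbilical vein endothelial cells co-cultured with peripheral blood mononuclear cells, SAg system. E-selectin is measured by ELISA 24 h after dosing and fitted bidirectionally against DMSO. Cytotoxicity is checked by SRB staining of parallel cultures.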
# [7] = BSK_LPS_PGE2: BioMAP Diversity Plus: LPS Assay for Prostaglandin E2 (PGE2) Biomarker Activity (AID 2283082);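 as to AC50: secreted prostaglandin E2 measured by ELISA in LPS-stimulated co-culture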
# Procedure, shortened: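 HUVEC plus human PBMC co-culture stimulated with LPS; secreted PGE2 quantified by ELISA 24 h after chemical dosing. Activity fitted bidirectionally against DMSO baseline; parallel SRB staining (0.1% SRB after 10% TCA fixation, 560 nm) flags overt cytotoxicity.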
# Sequence of Tumor necrosis factor (Homo sapiens) (P01375 whole entry, looked up): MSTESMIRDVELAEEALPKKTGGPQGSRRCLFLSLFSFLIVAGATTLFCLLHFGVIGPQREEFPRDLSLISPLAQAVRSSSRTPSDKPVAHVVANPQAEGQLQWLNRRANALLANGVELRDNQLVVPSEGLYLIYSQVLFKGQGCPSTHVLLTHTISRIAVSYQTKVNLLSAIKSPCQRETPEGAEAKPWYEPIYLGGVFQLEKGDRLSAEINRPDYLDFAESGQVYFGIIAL
# Sequence of E-selectin (Homo sapiens) (P16581 whole entry, looked up): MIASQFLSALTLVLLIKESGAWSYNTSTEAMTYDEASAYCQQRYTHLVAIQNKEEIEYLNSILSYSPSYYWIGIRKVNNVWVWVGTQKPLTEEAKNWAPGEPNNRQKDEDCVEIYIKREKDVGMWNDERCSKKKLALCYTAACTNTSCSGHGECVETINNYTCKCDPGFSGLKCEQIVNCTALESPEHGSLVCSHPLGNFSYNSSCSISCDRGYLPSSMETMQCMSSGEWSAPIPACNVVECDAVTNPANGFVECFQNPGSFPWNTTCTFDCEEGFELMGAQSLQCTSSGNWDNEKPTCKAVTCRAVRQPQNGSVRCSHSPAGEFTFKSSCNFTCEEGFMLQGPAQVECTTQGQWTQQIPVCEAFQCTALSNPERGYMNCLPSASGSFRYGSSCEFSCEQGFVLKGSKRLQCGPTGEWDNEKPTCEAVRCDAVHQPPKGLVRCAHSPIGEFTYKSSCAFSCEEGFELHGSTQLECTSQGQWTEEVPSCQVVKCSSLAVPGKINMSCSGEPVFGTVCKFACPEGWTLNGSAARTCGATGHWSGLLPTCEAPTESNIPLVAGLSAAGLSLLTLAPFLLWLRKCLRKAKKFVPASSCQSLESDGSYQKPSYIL
structure (smiles),measurement,setting,value
O=[N+]([O-])c1cc(C(F)(F)F)ccc1Cl,outcome,[1],inactive
same,outcome,[2],inactive
same,outcome,[3],inactive
same,outcome,[4],inactive
same,outcome,"CD38, CD38 (gene 952)",inactive
same,outcome,"CD40, CD40 (gene 958)",inactive
same,outcome,"CD69, CD69 (gene 969)",inactive
same,outcome,[5],inactive
same,outcome,[6],inactive
C[C@H]1C[C@@H]2[C@H]([C@@H](O)C[C@@]3(C)[C@H]2CC[C@]3(O)C(=O)CO)[C@@]2(C)C=CC(=O)C=C12,outcome,[1],inactive
same,AC50,[2],6.44 µM (active)
same,outcome,[2],inactive
same,AC50,[3],4.93 µM (active) and 3.97 µM (active)
same,outcome,[4],inactive
same,outcome,"CD38, CD38 (gene 952)",inactive
same,outcome,"CD40, CD40 (gene 958)",inactive
same,outcome,"CD69, CD69 (gene 969)",inactive
same,outcome,[5],inactive
same,AC50,[6],3.1 µM (active) and 1.1 µM (active)
N#Cc1ccc(CC(=NNC(=O)Nc2ccc(OC(F)(F)F)cc2)c2cccc(C(F)(F)F)c2)cc1,outcome,[1],inactive
same,outcome,[2],inactive
same,outcome,[3],inactive
same,outcome,[4],inactive
same,outcome,"CD38, CD38 (gene 952)",inactive
same,outcome,"CD40, CD40 (gene 958)",inactive
same,outcome,"CD69, CD69 (gene 969)",inactive
same,outcome,[5],inactive
same,outcome,[6],inactive
CC(=O)Nc1ccccc1O,outcome,[7],inactive
same,outcome,[1],inactive
same,outcome,[2],inactive
same,outcome,[3],inactive
same,outcome,[4],inactive
same,outcome,"CD38, CD38 (gene 952)",inactive
same,outcome,"CD40, CD40 (gene 958)",inactive
same,outcome,"CD69, CD69 (gene 969)",inactive
same,outcome,[5],inactive
same,outcome,[6],inactive
CCCCCCCCC=O,outcome,[7],inactive
same,outcome,[1],inactive
same,outcome,[2],inactive
same,outcome,[3],inactive
same,outcome,[4],inactive
same,outcome,"CD38, CD38 (gene 952)",inactive
same,outcome,"CD40, CD40 (gene 958)",inactive
same,outcome,"CD69, CD69 (gene 969)",inactive
same,outcome,[5],inactive
same,outcome,[6],inactive
Cc1cc(C2(c3cc(C)c(O)cc3C)OS(=O)(=O)c3ccccc32)c(C)cc1O,outcome,[7],inactive
same,outcome,[1],inactive
same,outcome,[2],inactive
same,outcome,[3],inactive
same,outcome,[4],inactive
same,outcome,"CD38, CD38 (gene 952)",inactive
same,outcome,"CD40, CD40 (gene 958)",inactive
same,outcome,"CD69, CD69 (gene 969)",inactive
same,outcome,[5],inactive
same,outcome,[6],inactive
CN(CCOc1ccc(CC2SC(=O)NC2=O)cc1)c1ccccn1 (stereo unspecified),outcome,[1],inactive
same,AC50,[2],24.9 µM (active)
same,outcome,[3],inactive
same,outcome,[4],inactive
same,AC50,"CD38, CD38 (gene 952)",20 µM (active)
same,AC50,"CD40, CD40 (gene 958)",20 µM (active)
same,AC50,"CD69, CD69 (gene 969)",20 µM (active)
same,AC50,[5],20 µM (active)
same,AC50,[6],20 µM (active)
CC(C)(COC(=O)c1ccccc1)COC(=O)c1ccccc1,outcome,[7],inactive
same,AC50,[1],30.9 µM (active)
same,outcome,[2],inactive
same,outcome,[3],inactive
same,AC50,[4],26.2 µM (active)
same,outcome,"CD38, CD38 (gene 952)",inactive
same,AC50,"CD40, CD40 (gene 958)",32.3 µM (active)
same,AC50,"CD69, CD69 (gene 969)",31.7 µM (active)
same,outcome,[5],inactive
same,AC50,[6],28.8 µM (active)
CCCCC(CC)COCCC#N (stereo unspecified),outcome,[7],inactive
same,outcome,[1],inactive
same,outcome,[2],inactive
same,outcome,[3],inactive
same,outcome,[4],inactive
same,outcome,"CD38, CD38 (gene 952)",inactive
same,outcome,"CD40, CD40 (gene 958)",inactive
same,outcome,"CD69, CD69 (gene 969)",inactive
same,outcome,[5],inactive
same,outcome,[6],inactive
CCCCC(CC)COC(=O)/C=C\C(=O)OCC(CC)CCCC (stereo unspecified),outcome,[7],inactive
same,outcome,[1],inactive
same,outcome,[2],inactive
same,outcome,[3],inactive
same,AC50,[4],11.9 µM (active)
same,outcome,"CD38, CD38 (gene 952)",inactive
same,outcome,"CD40, CD40 (gene 958)",inactive
same,outcome,"CD69, CD69 (gene 969)",inactive
same,outcome,[5],inactive
same,outcome,[6],inactive
CC(=O)[C@H]1CC[C@H]2[C@@H]3CC=C4C[C@@H](O)CC[C@]4(C)[C@H]3CC[C@]12C,outcome,[1],inactive
same,AC50,[2],9.59 µM (active) and 11.8 µM (active)
same,outcome,[3],inactive
same,outcome,[4],inactive
same,outcome,"CD38, CD38 (gene 952)",inactive
same,outcome,"CD40, CD40 (gene 958)",inactive
same,outcome,"CD69, CD69 (gene 969)",inactive
same,outcome,[5],inactive
same,outcome,[6],inactive
Cc1ccc(Nc2ccc(O)c3c2C(=O)c2ccccc2C3=O)cc1,AC50,[7],1.06 µM (active)
same,outcome,[1],inactive
same,outcome,[2],inactive
same,AC50,[3],435 nM (active)
same,outcome,[4],inactive
same,outcome,"CD38, CD38 (gene 952)",inactive
same,outcome,"CD40, CD40 (gene 958)",inactive
same,outcome,"CD69, CD69 (gene 969)",inactive
same,outcome,[5],inactive
same,outcome,[6],inactive
